Data taken from the supplement of paper PMC10849652.
The full data set covers some 7,900 targets. This sample favours those with a hit. About 0.6% of all pairs of compound and target were hits. Unmarked numbers belong to inactive results.

Experiments:
Test in all cases: log2 fold change, soluble protein after heating vs DMSO (PISA); higher = thermal stabilisation; K562 cells, 10 uM, 30 min; active = over 0.2 and 3.5 SD of the protein, either way, in both replicates (recomputed)
[1] = compound: C1=CC=C(C=C1)[C@H](COC2=CC3=C(C=C2)NC(=O)N3)NC(=O)C4=CC=CN(C4=O)CC5=CC(=C(C=C5)F)F
Procedure, shortened: (§1)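 For each measurement, 10 μM compound was applied for 30 min to K562 cells at 2×10^6 cells/mL. Aliquots were heated for 3 min across 48°C-58°C, pooled, and extracted in PBS with 0.5% NP-40 at 4°C; the supernatant after 21,000xg for 90 min was soluble protein. This was quantified by TMTpro 16plex LC-MS/MS with channel sums equalised, and thermal stability was reported relative to control samples from duplicates, on a log2 fold-change scale.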

[2] = compound: CC1=C(SC2=C1C(=N[C@H](C3=NN=C(N32)C)CC(=O)N)C4=CC=C(C=C4)Cl)C
Procedure, shortened: as §1

[3] = compound: CC1=C2C(=CC=C1)N=C(N(C2=O)C3=CC=CC=C3C)CN4C=NC5=C(N=CN=C54)N
Procedure, shortened: as §1

[4] = compound: Cc1sc2c(c1C)C(c1ccc(Cl)cc1)=N[C@@H](CC(=O)OC(C)(C)C)c1nnc(C)n1-2
Procedure, shortened: as §1

[5] = compound: c1ccc([C@@H]2C[C@H]2NC2CCNCC2)cc1
Procedure, shortened: as §1

Chain of UniProt O43934 (O43934 whole entry, looked up): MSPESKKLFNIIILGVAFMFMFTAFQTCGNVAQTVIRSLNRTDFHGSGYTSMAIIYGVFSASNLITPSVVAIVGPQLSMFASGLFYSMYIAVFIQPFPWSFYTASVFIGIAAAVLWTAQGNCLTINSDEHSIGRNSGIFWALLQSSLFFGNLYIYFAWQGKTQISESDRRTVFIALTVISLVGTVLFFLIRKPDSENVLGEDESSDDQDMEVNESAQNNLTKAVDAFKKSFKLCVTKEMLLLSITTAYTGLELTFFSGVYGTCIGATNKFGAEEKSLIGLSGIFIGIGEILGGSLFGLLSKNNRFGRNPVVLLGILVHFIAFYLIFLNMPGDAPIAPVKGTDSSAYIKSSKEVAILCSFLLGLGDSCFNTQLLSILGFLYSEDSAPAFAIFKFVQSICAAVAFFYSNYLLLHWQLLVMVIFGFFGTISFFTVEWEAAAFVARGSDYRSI
Chain of UniProt Q9H6K1 (Q9H6K1 whole entry, looked up): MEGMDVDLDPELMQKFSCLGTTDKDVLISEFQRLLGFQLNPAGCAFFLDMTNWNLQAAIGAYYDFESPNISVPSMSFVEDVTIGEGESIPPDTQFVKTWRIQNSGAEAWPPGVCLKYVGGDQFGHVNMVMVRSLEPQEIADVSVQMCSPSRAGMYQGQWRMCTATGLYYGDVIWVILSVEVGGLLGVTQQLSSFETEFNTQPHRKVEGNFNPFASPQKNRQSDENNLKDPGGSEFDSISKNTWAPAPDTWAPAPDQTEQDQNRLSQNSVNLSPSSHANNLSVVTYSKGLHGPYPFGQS
Chain of UniProt Q02750 (Q02750 whole entry, looked up): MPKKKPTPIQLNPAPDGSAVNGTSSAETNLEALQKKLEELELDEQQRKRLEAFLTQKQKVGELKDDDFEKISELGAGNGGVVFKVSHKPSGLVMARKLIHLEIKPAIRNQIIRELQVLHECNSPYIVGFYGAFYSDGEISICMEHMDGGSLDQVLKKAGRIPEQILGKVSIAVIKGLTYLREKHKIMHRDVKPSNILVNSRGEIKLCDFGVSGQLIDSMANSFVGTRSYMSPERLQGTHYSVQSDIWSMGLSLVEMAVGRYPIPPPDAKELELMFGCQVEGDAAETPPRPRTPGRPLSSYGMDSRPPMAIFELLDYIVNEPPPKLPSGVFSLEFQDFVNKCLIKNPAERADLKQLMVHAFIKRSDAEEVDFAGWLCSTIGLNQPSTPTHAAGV
Chain of UniProt Q9BQK8 (Q9BQK8 whole entry, looked up): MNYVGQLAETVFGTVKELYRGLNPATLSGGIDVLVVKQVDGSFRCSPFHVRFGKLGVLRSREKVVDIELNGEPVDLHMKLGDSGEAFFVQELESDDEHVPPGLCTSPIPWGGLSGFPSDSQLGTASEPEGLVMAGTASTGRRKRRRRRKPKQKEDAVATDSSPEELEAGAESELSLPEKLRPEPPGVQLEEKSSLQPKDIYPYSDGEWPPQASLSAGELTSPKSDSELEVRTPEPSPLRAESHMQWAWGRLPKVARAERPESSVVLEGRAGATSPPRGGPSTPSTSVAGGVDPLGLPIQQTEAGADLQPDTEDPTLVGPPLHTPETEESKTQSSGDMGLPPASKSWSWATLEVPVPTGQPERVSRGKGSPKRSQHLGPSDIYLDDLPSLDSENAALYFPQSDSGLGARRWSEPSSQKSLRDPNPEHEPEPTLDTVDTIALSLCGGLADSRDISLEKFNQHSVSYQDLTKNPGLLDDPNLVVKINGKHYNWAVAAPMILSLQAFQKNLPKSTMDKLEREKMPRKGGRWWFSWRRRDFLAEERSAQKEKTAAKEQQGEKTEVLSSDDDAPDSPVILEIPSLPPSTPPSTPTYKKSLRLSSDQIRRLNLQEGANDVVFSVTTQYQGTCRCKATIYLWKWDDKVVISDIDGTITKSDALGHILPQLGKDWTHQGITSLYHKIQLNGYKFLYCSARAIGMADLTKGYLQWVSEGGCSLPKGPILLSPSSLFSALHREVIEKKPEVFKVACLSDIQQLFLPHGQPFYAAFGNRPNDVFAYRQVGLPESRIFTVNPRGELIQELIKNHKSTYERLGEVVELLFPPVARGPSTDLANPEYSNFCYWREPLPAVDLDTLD
Chain of UniProt Q16891 (Q16891 whole entry, looked up): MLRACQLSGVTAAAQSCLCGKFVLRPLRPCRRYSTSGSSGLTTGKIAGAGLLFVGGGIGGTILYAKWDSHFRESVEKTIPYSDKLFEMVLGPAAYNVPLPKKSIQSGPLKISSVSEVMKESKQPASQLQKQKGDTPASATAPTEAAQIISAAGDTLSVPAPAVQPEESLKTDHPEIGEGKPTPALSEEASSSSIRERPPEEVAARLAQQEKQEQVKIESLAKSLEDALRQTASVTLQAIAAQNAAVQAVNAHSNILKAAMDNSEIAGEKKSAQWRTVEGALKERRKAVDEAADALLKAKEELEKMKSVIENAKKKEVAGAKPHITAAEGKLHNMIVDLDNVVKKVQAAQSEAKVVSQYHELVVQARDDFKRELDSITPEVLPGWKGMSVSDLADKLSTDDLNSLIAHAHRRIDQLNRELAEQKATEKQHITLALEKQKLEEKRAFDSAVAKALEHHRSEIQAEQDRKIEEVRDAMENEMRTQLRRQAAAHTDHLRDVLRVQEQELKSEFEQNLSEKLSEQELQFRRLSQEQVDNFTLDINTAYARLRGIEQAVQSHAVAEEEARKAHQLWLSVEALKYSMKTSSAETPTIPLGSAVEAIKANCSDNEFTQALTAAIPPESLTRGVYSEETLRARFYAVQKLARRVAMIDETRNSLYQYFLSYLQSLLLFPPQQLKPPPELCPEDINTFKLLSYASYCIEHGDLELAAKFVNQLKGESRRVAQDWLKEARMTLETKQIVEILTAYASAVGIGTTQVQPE
Chain of UniProt Q8IWB1 (Q8IWB1 whole entry, looked up): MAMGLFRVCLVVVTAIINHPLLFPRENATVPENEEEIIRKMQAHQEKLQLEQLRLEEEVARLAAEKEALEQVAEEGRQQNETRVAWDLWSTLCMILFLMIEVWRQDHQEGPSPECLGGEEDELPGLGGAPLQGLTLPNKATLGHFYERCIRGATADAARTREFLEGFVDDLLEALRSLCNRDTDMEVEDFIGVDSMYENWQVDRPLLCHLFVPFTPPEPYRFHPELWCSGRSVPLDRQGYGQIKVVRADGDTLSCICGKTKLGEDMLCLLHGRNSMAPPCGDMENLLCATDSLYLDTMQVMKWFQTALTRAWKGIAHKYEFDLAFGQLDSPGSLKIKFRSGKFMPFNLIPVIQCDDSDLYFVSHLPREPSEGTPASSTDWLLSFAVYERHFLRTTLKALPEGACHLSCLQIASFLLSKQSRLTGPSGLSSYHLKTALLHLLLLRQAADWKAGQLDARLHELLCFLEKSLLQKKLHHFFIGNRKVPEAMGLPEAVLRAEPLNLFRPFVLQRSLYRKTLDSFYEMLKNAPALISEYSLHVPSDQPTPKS
Chain of UniProt Q07820 (Q07820 whole entry, looked up): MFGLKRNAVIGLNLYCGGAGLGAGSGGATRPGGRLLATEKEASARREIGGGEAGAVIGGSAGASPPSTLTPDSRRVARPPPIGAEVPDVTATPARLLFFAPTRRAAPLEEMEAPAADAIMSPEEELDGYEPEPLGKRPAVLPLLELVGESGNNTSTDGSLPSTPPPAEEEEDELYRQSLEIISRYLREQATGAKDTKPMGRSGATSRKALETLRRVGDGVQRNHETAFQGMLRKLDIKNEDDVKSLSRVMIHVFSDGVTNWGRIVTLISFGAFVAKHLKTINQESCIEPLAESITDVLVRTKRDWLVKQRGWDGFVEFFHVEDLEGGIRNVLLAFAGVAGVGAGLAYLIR
Chain of UniProt P49137 (P49137 whole entry, looked up): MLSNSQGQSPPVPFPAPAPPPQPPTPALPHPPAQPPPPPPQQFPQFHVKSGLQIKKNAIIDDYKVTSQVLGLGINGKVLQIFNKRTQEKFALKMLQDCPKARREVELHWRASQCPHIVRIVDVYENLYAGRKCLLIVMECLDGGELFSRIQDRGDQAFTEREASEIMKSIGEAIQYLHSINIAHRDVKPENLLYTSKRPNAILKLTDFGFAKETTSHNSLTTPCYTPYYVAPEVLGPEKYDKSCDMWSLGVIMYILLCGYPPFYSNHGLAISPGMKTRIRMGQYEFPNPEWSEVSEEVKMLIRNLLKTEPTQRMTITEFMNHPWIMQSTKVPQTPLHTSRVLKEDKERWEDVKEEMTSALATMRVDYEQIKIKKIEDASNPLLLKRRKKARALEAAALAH
Chain of UniProt Q07666 (Q07666 whole entry, looked up): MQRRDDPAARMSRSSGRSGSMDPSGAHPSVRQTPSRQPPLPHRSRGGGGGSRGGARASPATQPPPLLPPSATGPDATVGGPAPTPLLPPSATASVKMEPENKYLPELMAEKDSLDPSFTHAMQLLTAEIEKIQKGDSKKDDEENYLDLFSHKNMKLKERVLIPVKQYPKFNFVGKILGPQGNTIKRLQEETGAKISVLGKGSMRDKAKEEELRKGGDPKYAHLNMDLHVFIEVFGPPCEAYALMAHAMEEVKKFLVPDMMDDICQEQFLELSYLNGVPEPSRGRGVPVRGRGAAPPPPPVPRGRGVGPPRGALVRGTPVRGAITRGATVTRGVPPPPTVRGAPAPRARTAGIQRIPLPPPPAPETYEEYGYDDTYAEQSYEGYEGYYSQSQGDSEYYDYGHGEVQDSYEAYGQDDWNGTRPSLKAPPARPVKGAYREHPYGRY
Chain of UniProt Q9NQX7 (Q9NQX7 whole entry, looked up): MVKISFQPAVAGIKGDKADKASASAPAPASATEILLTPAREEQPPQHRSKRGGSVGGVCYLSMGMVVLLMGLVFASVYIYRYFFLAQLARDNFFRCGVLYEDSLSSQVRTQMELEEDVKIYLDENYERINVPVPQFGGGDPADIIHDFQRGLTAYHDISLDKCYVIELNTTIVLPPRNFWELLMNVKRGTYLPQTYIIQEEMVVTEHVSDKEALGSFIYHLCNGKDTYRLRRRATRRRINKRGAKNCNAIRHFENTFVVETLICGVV
Chain of UniProt Q15528 (Q15528 whole entry, looked up): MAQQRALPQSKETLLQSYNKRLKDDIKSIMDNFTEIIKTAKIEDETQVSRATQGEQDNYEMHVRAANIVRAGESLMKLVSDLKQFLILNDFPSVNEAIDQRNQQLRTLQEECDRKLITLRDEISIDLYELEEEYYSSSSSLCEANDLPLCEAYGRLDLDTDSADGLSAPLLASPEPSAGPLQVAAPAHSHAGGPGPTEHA

Target | log2 fold change [1] | log2 fold change [2] | log2 fold change [3] | log2 fold change [4] | log2 fold change [5]
KHDC4 (UniProt Q7Z7F0) | -0.063 | 0.129 | 0.007 | -0.061 | -0.064
MIA2 (UniProt Q96PC5) | -0.036 | 0.041 | 0.02 | 0.029 | 0.027
IRF2BPL (UniProt Q9H1B7) | -0.051 | 0.027 | 0.001 | -0.067 | -0.043
KLHDC4 (UniProt Q8TBB5) | 0.048 | -0.074 | -0.165 | 0.084 | -0.047
KDM5D isoform 3 (UniProt Q9BY66) | 0.2 | 0.086 | 0.102 | -0.022 | 0.037
LMF2 (UniProt Q9BU23) | -0.001 | -0.013 | 0.097 | -0.012 | -0.053
IPO11 isoform 2 (UniProt Q9UI26) | 0.048 | 0.064 | 0.01 | 0.013 | 0.001
KIFBP (UniProt Q96EK5) | -0.075 | 0.025 | 0.06 | -0.058 | 0.005
IWS1 (UniProt Q96ST2) | -0.01 | 0.08 | 0.037 | 0.045 | -0.035
MIER1 isoform 12 (UniProt Q8N108) | -0.012 | 0.073 | 0.059 | 0.016 | 0.02
MAP4 (UniProt E7EVA0) | -0.009 | -0.15 | -0.095 | 0.096 | 0.005
LUC7L (UniProt Q9NQ29) | 0.011 | -0.015 | -0.011 | 0 | 0.027
MDC1 (UniProt Q14676) | -0.005 | -0.045 | -0.092 | 0.068 | 0.04
LYPLA2 (UniProt O95372) | 0.033 | 0.056 | -0.023 | -0.161 | -0.08
MAPK8 isoform 3 (UniProt P45983) | -0.007 | 0.151 | 0.072 | 0.061 | -0.055
ILF3 isoform 7 (UniProt Q12906) | 0.038 | -0.061 | -0.126 | 0.194 | 0.028
MAPRE3 (UniProt Q9UPY8) | -0.042 | 0.011 | 0.026 | -0.01 | -0.014
LMNA (UniProt P02545) | 0.043 | -0.016 | -0.044 | -0.017 | 0.052
IMMP1L (UniProt Q96LU5) | 0.054 | 0.045 | 0.101 | -0.021 | 0.024
MFSD11 (UniProt O43934) | 0.04 | 0.11 | 0.104 | -0.03 | -0.049
IGFBP4 (UniProt P22692) | -0.019 | -0.046 | 0.087 | -0.103 | 0.148
KIF11 (UniProt P52732) | -0.044 | -0.011 | 0.074 | 0.092 | -0.027
IMMT isoform 2 (UniProt Q16891) | 0.021 | 0.029 | 0.035 | 0.091 | 0.033
MAGEC2 (UniProt Q9UBF1) | 0.043 | -0.069 | 0.005 | 0.009 | 0.054
MCL1 (UniProt Q07820) | -0.013 | 0.125 | 0.135 | 0.057 | 0.073
MAP2K1 (UniProt Q02750) | -0.01 | 0.033 | 0.099 | -0.015 | 0
ITPRIP (UniProt Q8IWB1) | -0.024 | 0.096 | 0.054 | -0.081 | 0.027

Target | log2 fold change [1] | log2 fold change [2] | log2 fold change [3] | log2 fold change [4] | log2 fold change [5]
KIF1B isoform 4 (UniProt O60333) | -0.035 | 0.027 | 0.042 | -0.025 | -0.048
LRPPRC (UniProt P42704) | -0.312 | -0.059 | 0.257 | -0.031 | -0.05
KHDRBS1 (UniProt Q07666) | -0.038 | -0.018 | -0.025 | 0.055 | -0.021
LPIN3 isoform 2 (UniProt Q9BQK8) | -0.047 | 0.066 | 0.075 | -0.138 | -0.044
KIF3A (UniProt Q9Y496) | 0.027 | 0.039 | 0.054 | 0.049 | 0.002
MDN1 (UniProt Q9NU22) | -0.08 | 0.041 | 0.059 | -0.054 | -0.049
KIAA1324L (UniProt A8MWY0) | 0.041 | 0.044 | 0 | -0.001 | 0.035
MAP3K4 isoform 2 (UniProt Q9Y6R4) | -0.047 | 0.026 | 0.057 | -0.034 | 0.018
LARP4B (UniProt Q92615) | -0.003 | -0.013 | 0 | 0.081 | -0.014
MAP4K4 isoform 3 (UniProt O95819) | 0.009 | 0.032 | 0.044 | 0.04 | 0.264 (active)
INTS7 (UniProt Q9NVH2) | -0.005 | 0.086 | 0.001 | -0.085 | -0.054
MAPKAPK2 (UniProt P49137) | -0.047 | 0.064 | 0.012 | 0.013 | -0.056
MASTL (UniProt Q96GX5) | 0.047 | 0.081 | 0.009 | – | -0.02
MAP3K20 (UniProt Q9NYL2) | 0.02 | -0.037 | 0.017 | 0.005 | 0.022
MBLAC1 (UniProt A4D2B0) | -0.019 | 0.067 | -0.064 | – | -0.029
ILRUN (UniProt Q9H6K1) | 0.029 | 0.031 | 0.119 | 0.014 | -0.009
MAP1LC3B2 (UniProt A6NCE7) | 0.015 | 0.113 | 0.021 | -0.015 | -0.073
MED8 isoform 2 (UniProt Q96G25) | 0.011 | -0.053 | -0.381 (active) | – | 0.039
MIEF1 (UniProt Q9NQG6) | -0.043 | 0.053 | 0.047 | -0.024 | -0.054
KCTD2 (UniProt Q14681) | 0.008 | -0.01 | 0.022 | 0.195 | 0.158
IKZF1 isoform 2 (UniProt Q13422) | 0.335 | 0.217 | 0.052 | -0.026 | 0.061
MED22 (UniProt Q15528) | 0.013 | 0.065 | 0.013 | 0.195 | 0
ITM2C (UniProt Q9NQX7) | -0.077 | 0.007 | 0.122 | – | -0.121
ILF2 (UniProt Q12905) | 0.047 | -0.078 | -0.141 | 0.14 | 0.034
KXD1 (UniProt Q9BQD3) | -0.178 | 0.079 | 0.042 | -0.079 | 0.034
KIF3B (UniProt O15066) | -0.068 | -0.014 | 0.028 | 0.09 | -0.054
